Rows were chosen to be rich in hits. Some 3.2% of all compounds tested hit in one or more screens of this group.
TcdB inh: TcdB glycohydrolase inhibition. AID 652162. P18177. 0.24% of 350,000 active. TcdB glycohydrolase enzymatic assay, plate reader. inhibition, % at 9.99 µM; in the data active = inhibition above about 10%
GDH-TPI counter: GDH-TPI coupled enzyme inhibition counter-screen; GDH-TPI coupled enzyme counterscreen, NADH absorbance; inhibition, % at 4.8 µM; 1.2% of 360,000 active; AID 588335; in the data active = inhibition above about 30%
Mtb FBA inh: inhibits M. tuberculosis FBA enzyme; P9WQA3; purified M. tuberculosis FBA, fluorescence read-out; inhibition, % at 1 µM; 2.3% of 360,000 active; AID 588726; in the data active = inhibition above about 27%
Target sequence (P9WQA3 whole entry, looked up): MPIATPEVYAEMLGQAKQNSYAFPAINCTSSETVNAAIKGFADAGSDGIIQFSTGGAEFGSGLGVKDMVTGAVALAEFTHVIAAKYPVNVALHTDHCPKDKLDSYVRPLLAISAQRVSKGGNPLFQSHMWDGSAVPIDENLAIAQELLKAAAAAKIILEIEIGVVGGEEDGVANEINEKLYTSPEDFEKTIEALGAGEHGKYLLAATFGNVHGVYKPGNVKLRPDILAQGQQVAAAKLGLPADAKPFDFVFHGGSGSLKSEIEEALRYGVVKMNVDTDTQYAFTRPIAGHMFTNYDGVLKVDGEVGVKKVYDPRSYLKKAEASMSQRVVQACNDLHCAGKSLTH
Y pestis TopoI: blocks Yersinia pestis topoisomerase I activity. Y. pestis Topo-I cleavage product accumulation, plate reader. activity, % at 10 µM. 0.064% of 360,000 active. AID 504884; in the data active = activity above about 50%, passing the limit was not always enough
PrPC TRFRET: inhibitors of human cell surface prion protein PrPC; P04156; TR-FRET read-out; inhibition, % at 13.8 µM; 0.43% of 370,000 active; AID 720596; in the data active = inhibition above about 24%
Numbers stand for hits; n = inactive; x = no result given; + = active, no number.

SMILES	TcdB inh	GDH-TPI counter	Mtb FBA inh	Y pestis TopoI	PrPC TRFRET
COc1ccc(-c2nnc(Nc3nc4c(OC)cccc4s3)o2)cc1	x	63.0	n	n	n
Cc1nc(NC(=O)c2cc3c(s2)CCCCC3)sc1C(=O)N(C)C	x	n	n	n	n
C=CCc1c(C)nc(SC)nc1Nc1ccc(C(C)=O)cc1	x	48	n	n	n
CN(C)c1ccc(C2/C(=C(/O)c3ccccc3)C(=O)C(=O)N2CCCC(=O)O)cc1 (stereo unspecified)	n	31	n	n	n
CO[C@H]1CC[C@H]2CCOc3ccc(C#N)cc3C(=O)N(C)C[C@@H](C)C(=O)N(C)C[C@@H]1O2	n	x	x	x	x
CCc1nc2sc3ccccc3c(=O)c2c(=O)n1Cc1ccc(OC)cc1	n	34	n	n	n
CCCCn1c(-c2ccc(C(C)(C)C)cc2)nc2cc3[nH]c(=O)c(C(C)C)nc3cc21	n	n	n	n	n
O=c1[nH]c(=S)n(-c2ccccc2)c(O)c1/C=N/N1CCCCC1c1cccnc1 (stereo unspecified)	n	51.9	n	n	n
O=C(N/N=C/c1c[nH]c2ccccc12)c1ccc(Cl)cc1	n	n	n	n	n
CCNC(=O)[C@H]1[C@H](CO)[C@H]2Cn3c(ccc(-c4ccccc4F)c3=O)[C@@H]1N2CCC(F)(F)F	n	x	x	x	x
COc1cccc(-c2noc(Cn3nc(C(=O)O)c4ccccc4c3=O)n2)c1	n	n	n	54	n
Cc1ccc(C(=O)N/C(=C\c2ccc(-c3cc(Cl)ccc3Cl)o2)C(=O)NCc2cccnc2)cc1	x	40	n	n	n
Cc1nc2ccccn2c(=O)c1NC(=O)COc1ccccc1	n	31.0	n	n	n
COc1ccc(C2NC(=O)NC(C)=C2[N+](=O)[O-])cc1OC (stereo unspecified)	n	37.4	n	n	n
O=C(Cc1ccncc1)NCC[C@H]1CC[C@H](NC(=O)C2CCCCC2)[C@H](CO)O1	n	x	x	x	x
CO[C@@H]1CN(C)C(=O)c2ccc(NC(=O)c3ccc4c(c3)OCO4)cc2OC[C@H](C)N(CCC(F)(F)F)C[C@@H]1C	n	x	x	x	x
S=c1nc(-c2ccccc2)c(-c2ccccc2)n[nH]1	n	n	n	n	n
Cn1ccc2c(-c3ccc(CO)cc3)cc3c(c21)C1CCC3O1 (stereo unspecified)	n	x	+	x	n
CCOc1cc(C(=O)N/N=C/C(Br)=C/c2ccccc2)cc(OCC)c1OCC	x	31.5	n	n	n
O=C(NCc1cccnc1)/C(=C\c1ccc(-c2cccc(Cl)c2)o1)S(=O)(=O)c1ccccc1	x	41	n	n	n
O=C(Nc1ccc(F)cc1)Nc1nnc(-c2ccncc2)s1	x	35	n	n	n
O=C(CC(=O)c1ccccc1)Nc1cc([N+](=O)[O-])ccc1Cl	n	30.8	n	n	n
O=c1cc(CN2CCN(S(=O)(=O)c3ccc4c(c3)OCCO4)CC2)c2ccc(O)cc2o1	x	n	198.5	n	n
COc1ccc(-c2nc3c(=O)n(C)c(=O)[nH]c3n2CCc2ccccc2)cc1	x	n	184.2	n	x
COc1ccc(-c2c(-c3cc(OC)cc(OC)c3)n(C)c3ccc(-c4ccc5cc[nH]c5c4)cc23)cc1	n	35.0	113.5	n	n
SMILES	TcdB inh	GDH-TPI counter	Mtb FBA inh	Y pestis TopoI	PrPC TRFRET
CC1CCN(C2(O)C(=O)Nc3ccc([N+](=O)[O-])cc32)CC1 (stereo unspecified)	x	31.9	n	n	n
CC(C)(O)c1cn([C@@H]2C[C@@H]3O[C@@H](CO)CC[C@@H]3O[C@@H]2CCc2ccc(-c3ccncc3)cc2)nn1	n	x	x	x	x
COc1ccc(CN2CC3(CN(C(=O)C4CC4)C3)c3c(n(C)c4cc(OC)ccc34)[C@@H]2CO)cc1	n	x	x	x	x
O=C(NCc1cccnc1)/C(=C/c1ccc(-c2cccc(Cl)c2)o1)S(=O)(=O)c1ccccc1	x	n	n	n	n
O=C(O)C[C@@H]1CC[C@@H](NC(=O)Nc2cc(F)ccc2F)[C@H](CO)O1	n	x	x	x	x
Cc1cc(=O)oc2cc(NC(=O)CC3(CC(=O)O)CCCC3)ccc12	n	n	+	n	n
COc1ccc(-c2nn(CCC#N)cc2C=C(C#N)C#N)cc1	n	n	n	n	n
Cc1cc(N/N=C/c2ccccc2O)nc(N2CCOCC2)n1	n	64	n	n	n
C=CCNC(=O)c1ccc(C(=O)c2ccccc2)cc1	x	n	n	n	n
C[C@@H]1CN([C@@H](C)CO)C(=O)c2cc(NC(=O)c3ccccc3)ccc2O[C@@H](C)CCCCO[C@H]1CN(C)S(=O)(=O)c1cn(C)cn1	n	x	x	x	x
COc1ccc(OC)c(/C=C/C(=O)Nc2cccc(S(=O)(=O)NC3=NCCCCC3)c2)c1	n	n	n	n	n
COc1cccc(Oc2ccc(OC)cc2C(=O)O)c1	n	n	n	n	n
O=C(COC(=O)CCC1CCCC1)Nc1ccccc1Sc1ccccc1	n	n	n	64	n
Cc1cc(C(=O)OCC(=O)N2CC(C)OC(C)C2)c2ccccc2n1 (stereo unspecified)	n	n	n	n	n
O=C1CCC(=O)c2oc3ccccc3c2N1	x	30.9	n	n	n
CCc1ccc(N=C2NC(=O)/C(=C/c3cc(Br)c(OCC(=O)O)c(OC)c3)S2)cc1	n	34.0	n	n	n
Nc1ccc(O)c(-c2nc3ccccc3s2)c1	x	n	n	n	n
Cc1ccc(-c2cc(C(=O)N(C)CC(=O)Nc3ccccc3Br)c3ccccc3n2)o1	n	n	120	n	n
COc1cccc(NC(=S)Nc2cccc3ccccc23)c1	n	n	n	n	n
CC(=O)c1ccc(N2CCN(C(=O)CNC(=O)c3ccc(Br)o3)CC2)cc1	n	32.3	n	n	n
COc1cc(/C=N\Nc2nc3ccccc3o2)cc(OC)c1OC	x	34.2	n	n	n
CCc1nc2oc3cc(OC)ccc3c(=O)c2c(=O)n1Cc1ccccc1	n	n	n	n	x
O=C(COC(=O)/C=C/c1ccc(Cl)c(Cl)c1)NC1CCS(=O)(=O)C1 (stereo unspecified)	n	n	n	n	n
Nc1cc(Cl)c2nonc2c1[N+](=O)[O-]	x	n	n	n	56
Cc1cccn2c(=O)c(C(=O)NC3CCCCC3)c(O)nc12	n	n	n	n	n
SMILES	TcdB inh	GDH-TPI counter	Mtb FBA inh	Y pestis TopoI	PrPC TRFRET
C[C@H](CO)N1C[C@H](C)[C@H](CN(C)C(=O)c2ccc(F)cc2)Oc2ncc(C#C[C@@H](C)O)cc2C1=O	n	x	x	x	x
COc1ccc(/C=N/NC(=O)c2cccnc2)cc1	n	n	n	n	n
O=C(O)c1ccc(N/N=C/c2ccc3nccnc3c2)cc1	n	n	n	n	n
C[C@H](CO)N1C[C@H](C)[C@H](CN(C)S(=O)(=O)c2cccs2)Oc2ncc(-c3ccccc3)cc2C1=O	n	x	x	x	x
CCc1ccc(-n2c(O)c(/C=N/N3CCCCC3c3cccnc3)c(=O)[nH]c2=O)cc1 (stereo unspecified)	n	n	n	n	n
CC(=O)Nc1ccc(NC(=O)C(C)OC(=O)c2ccc(S(=O)(=O)N3CCCCC3)cc2)cc1 (stereo unspecified)	n	n	n	n	n
COc1ccc(CN(C)C[C@H]2Oc3c(NS(C)(=O)=O)cccc3C(=O)N([C@@H](C)CO)C[C@H]2C)cc1	n	x	x	x	x
